From the supplement of paper PMC11732987, “Enantioselective OTUD7B fragment discovery through chemoproteomics screening and high-throughput optimisation” (Communications Chemistry, 2025)

Assays:
Experiment in all cases: log2 ratio of Biotin-Ahx-Ub-VS probe labelling (fragment/DMSO); higher = less target engagement (more negative = stronger competition), active = hit call of the paper (q ≤ 0.05, log2 ratio ≤ -1)
Conditions in all cases: compound concentration: 200 uM; treatment time: 3 h
USP34 = USP34 (UniProt Q70CQ2)
Outline: (§1)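 Global-median-normalised Spectronaut label-free quantities were compared by unpaired t-test, and values are average log2 ratios of fragment over vehicle. Only proteins with ≥2 unique peptides were used. HEK293T lysate (495 µg per sample) was treated in triplicate with fragment at 200 µM or vehicle for 3 h and then with Biotin-Ahx-Ub-VS at 0.5 µM final for 1 h. Labelled DUBs were then NeutrAvidin-enriched, digested with LysC and trypsin, and run by diaPASEF LC-MS/MS.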

USP36 = molecular target: T1, USP36 (UniProt Q9P275)
T1 sequence (whole entry): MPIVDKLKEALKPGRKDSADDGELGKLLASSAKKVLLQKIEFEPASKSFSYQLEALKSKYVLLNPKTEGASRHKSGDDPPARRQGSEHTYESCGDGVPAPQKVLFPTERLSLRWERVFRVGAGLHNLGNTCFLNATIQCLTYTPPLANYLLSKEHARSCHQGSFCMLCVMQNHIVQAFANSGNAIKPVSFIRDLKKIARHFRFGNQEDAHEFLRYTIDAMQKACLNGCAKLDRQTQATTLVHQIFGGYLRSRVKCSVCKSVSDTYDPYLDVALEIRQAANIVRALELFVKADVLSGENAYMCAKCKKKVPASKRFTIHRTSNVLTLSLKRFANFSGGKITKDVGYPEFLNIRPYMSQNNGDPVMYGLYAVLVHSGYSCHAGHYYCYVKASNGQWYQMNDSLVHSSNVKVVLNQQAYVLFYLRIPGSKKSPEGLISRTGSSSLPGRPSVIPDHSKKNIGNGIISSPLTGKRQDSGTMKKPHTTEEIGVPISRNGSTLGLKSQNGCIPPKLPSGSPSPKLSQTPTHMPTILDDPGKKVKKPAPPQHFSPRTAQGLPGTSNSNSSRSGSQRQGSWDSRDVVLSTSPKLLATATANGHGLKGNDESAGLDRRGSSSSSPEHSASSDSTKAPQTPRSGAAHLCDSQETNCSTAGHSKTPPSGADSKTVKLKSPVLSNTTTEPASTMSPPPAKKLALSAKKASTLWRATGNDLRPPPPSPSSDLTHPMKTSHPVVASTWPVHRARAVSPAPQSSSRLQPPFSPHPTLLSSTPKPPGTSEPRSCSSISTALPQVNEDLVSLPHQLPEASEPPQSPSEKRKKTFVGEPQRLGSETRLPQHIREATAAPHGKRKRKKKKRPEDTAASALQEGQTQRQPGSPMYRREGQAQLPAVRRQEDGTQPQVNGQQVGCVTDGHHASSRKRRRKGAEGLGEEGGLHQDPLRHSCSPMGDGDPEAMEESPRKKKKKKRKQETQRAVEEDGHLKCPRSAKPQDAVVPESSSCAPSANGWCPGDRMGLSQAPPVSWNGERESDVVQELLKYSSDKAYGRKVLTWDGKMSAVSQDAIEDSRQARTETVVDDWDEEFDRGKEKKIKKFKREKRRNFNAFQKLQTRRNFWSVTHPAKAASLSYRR
Outline: as §1

USP38 = molecular target: T2, USP38 (UniProt Q8NB14)
T2 sequence (whole entry): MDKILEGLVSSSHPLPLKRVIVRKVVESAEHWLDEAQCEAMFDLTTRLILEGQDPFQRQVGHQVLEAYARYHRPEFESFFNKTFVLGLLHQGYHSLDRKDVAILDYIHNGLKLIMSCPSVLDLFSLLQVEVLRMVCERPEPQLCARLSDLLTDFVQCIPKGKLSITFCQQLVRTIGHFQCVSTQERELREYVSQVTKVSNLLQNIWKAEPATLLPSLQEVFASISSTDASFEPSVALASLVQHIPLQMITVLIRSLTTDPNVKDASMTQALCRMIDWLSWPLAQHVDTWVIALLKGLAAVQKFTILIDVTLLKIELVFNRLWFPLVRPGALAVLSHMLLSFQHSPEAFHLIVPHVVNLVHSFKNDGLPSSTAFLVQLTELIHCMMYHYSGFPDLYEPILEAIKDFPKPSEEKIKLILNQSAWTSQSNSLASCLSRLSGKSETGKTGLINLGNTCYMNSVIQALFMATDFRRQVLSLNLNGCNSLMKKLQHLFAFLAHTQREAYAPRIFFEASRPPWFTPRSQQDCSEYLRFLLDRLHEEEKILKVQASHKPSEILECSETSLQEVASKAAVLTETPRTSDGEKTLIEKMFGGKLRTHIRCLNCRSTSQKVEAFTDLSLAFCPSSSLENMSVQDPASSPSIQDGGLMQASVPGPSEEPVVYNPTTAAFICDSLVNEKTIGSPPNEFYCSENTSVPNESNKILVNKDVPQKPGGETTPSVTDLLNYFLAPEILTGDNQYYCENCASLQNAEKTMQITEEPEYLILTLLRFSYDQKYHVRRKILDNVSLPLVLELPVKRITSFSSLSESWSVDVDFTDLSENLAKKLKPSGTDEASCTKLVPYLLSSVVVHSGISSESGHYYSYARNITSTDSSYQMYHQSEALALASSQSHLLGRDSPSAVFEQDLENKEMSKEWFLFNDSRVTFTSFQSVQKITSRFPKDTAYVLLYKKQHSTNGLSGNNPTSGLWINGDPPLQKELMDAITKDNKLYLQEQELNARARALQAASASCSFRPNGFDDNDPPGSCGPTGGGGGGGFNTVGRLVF
Outline: as §1

USP39 = molecular target: T3, USP39 (UniProt Q53GS9)
T3 sequence (whole entry): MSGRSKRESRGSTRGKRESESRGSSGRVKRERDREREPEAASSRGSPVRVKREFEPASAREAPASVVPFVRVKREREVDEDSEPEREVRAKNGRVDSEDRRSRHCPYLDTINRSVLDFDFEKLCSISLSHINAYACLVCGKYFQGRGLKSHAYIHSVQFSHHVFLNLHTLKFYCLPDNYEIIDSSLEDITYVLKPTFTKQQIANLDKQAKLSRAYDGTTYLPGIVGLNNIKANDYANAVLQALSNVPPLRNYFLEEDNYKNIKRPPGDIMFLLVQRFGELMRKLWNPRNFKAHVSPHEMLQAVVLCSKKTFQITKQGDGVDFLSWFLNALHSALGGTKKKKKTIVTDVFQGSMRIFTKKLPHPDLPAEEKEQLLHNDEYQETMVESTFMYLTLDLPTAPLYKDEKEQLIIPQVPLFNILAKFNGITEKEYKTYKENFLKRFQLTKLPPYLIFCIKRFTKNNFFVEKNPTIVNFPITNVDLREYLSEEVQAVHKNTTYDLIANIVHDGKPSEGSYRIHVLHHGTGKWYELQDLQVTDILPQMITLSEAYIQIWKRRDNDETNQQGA
Outline: as §1

USP4 = molecular target: T4, USP4 (UniProt Q13107)
T4 sequence (whole entry): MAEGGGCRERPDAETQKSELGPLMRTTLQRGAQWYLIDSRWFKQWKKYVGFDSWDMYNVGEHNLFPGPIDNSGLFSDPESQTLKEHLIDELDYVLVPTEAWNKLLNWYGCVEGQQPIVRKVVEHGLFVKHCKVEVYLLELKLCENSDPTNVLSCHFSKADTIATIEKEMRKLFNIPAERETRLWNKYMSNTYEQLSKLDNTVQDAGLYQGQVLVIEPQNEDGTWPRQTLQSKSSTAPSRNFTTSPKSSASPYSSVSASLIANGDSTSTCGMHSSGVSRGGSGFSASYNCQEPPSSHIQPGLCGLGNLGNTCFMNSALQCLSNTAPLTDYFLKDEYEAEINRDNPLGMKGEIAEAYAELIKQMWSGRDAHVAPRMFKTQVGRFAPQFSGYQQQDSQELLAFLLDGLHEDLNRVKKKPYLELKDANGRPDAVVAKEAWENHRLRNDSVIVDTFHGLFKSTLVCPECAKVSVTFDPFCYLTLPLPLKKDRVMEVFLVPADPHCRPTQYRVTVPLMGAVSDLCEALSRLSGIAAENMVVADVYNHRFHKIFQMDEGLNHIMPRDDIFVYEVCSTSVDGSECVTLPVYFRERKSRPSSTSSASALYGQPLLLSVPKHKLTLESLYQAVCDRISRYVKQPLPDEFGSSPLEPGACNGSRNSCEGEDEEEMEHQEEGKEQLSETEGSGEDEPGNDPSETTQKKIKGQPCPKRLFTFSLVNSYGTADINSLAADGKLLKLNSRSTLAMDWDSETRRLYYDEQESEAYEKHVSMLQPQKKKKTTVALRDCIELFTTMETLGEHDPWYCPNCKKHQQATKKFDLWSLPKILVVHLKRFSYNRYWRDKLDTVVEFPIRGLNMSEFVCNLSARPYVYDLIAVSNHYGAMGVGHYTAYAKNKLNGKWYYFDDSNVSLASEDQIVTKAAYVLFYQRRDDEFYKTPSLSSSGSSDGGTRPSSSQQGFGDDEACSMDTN
Outline: as §1

Measured: log2 ratio of Biotin-Ahx-Ub-VS probe labelling

Chain of USP34 (Q70CQ2 whole entry, the tested form may be a part): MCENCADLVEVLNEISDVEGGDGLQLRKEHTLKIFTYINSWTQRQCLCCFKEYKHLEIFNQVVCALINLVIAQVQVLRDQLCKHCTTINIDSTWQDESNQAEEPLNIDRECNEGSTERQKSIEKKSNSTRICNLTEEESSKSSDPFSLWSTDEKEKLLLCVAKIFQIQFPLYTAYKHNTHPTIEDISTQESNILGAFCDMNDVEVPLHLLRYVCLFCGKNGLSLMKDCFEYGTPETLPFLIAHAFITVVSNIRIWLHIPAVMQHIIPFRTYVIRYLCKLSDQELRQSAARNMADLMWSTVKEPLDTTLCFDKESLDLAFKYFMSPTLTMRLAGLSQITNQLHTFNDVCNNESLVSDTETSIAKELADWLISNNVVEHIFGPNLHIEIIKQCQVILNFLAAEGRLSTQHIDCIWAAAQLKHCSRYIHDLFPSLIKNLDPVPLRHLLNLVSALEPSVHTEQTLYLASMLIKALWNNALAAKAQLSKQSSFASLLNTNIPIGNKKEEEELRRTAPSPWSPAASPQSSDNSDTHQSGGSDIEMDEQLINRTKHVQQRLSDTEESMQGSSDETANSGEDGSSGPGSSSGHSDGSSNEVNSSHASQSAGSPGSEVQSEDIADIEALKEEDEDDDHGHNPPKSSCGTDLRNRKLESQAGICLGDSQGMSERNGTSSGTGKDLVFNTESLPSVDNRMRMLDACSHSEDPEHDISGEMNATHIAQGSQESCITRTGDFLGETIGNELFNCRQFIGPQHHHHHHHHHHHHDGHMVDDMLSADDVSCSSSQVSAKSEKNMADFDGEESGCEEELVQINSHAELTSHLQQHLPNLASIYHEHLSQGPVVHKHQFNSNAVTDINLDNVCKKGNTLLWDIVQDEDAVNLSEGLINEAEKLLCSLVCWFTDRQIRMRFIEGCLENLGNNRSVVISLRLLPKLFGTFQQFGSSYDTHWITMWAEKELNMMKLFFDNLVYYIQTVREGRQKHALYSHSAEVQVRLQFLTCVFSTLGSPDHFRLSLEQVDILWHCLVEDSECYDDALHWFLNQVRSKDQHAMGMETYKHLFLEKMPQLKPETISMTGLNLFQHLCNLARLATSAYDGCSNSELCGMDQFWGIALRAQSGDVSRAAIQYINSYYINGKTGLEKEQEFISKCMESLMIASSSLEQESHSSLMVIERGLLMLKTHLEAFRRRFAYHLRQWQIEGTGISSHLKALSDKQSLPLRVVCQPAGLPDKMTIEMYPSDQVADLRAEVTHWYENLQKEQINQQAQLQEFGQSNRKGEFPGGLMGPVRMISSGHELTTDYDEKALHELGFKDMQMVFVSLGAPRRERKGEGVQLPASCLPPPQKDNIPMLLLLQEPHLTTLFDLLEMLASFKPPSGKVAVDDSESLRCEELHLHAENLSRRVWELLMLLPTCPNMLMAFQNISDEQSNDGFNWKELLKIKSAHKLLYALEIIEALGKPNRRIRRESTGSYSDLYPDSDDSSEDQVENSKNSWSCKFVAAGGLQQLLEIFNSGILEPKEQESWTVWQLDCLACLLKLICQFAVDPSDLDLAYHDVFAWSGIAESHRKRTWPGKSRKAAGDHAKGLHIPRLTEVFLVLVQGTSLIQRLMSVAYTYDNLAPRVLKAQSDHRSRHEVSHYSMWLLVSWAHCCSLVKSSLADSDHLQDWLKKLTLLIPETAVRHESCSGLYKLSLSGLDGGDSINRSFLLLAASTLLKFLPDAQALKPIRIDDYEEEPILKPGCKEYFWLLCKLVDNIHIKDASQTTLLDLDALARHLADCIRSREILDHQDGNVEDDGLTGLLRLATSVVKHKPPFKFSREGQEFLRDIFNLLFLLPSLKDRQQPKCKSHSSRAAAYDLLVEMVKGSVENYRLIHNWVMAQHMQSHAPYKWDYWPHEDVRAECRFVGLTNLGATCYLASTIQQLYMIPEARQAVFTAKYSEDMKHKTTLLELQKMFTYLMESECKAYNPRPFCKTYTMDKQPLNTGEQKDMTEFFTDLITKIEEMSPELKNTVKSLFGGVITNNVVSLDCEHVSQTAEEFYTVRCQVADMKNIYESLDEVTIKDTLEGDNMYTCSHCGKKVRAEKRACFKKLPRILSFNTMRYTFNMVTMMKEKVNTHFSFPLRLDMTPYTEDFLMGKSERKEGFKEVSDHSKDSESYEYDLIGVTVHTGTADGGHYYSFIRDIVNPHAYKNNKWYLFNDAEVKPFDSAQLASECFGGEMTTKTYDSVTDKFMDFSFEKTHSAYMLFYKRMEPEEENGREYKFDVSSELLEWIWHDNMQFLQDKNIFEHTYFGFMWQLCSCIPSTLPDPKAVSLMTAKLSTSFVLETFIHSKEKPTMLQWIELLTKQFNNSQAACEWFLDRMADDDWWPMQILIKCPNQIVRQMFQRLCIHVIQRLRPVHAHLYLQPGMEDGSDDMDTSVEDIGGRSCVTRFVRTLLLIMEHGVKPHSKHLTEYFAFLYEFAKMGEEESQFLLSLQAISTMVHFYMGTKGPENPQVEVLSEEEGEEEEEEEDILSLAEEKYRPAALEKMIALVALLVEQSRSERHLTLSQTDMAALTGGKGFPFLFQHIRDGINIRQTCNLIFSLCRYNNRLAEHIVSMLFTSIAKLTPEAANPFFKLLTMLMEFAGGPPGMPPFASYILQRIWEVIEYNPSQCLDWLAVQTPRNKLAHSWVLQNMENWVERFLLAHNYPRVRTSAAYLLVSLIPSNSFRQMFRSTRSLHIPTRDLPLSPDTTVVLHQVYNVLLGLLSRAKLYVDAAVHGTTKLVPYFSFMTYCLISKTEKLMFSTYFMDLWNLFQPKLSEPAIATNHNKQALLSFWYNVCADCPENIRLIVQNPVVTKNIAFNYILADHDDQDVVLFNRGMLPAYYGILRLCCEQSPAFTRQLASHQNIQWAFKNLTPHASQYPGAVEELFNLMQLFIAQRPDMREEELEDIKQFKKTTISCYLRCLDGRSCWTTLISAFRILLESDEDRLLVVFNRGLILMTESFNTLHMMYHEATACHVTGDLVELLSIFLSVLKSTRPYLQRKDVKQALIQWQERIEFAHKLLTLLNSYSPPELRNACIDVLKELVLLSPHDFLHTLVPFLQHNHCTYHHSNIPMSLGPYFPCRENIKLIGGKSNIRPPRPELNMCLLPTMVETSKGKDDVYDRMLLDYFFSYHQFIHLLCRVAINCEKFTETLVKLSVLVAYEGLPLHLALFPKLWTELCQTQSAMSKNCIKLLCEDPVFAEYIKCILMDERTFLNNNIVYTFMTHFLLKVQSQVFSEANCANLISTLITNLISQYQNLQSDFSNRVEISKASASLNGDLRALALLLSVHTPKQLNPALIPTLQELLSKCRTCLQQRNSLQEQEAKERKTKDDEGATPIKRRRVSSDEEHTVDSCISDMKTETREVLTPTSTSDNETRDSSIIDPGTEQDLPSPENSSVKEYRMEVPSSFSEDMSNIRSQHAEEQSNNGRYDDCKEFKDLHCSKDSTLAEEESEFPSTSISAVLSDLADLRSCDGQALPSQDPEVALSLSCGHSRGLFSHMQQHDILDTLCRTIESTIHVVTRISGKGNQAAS

C#Cc1cccc(NC(=O)CCl)c1
inactive: USP34 -0.135 | USP36 -0.00355 | USP38 -0.119 | USP39 0.046 | USP4 0.0482
